{
  "source": "the supplement of paper PMC12067926",
  "data": [
    {"test_system": "Carnobacterium 1 (Carnobacterium gallinarum)", "assay": "relative growth (AUC of 72 h growth curve relative to DMSO control, dAUC) (ratio); higher = more growth (less inhibition), active = hit call of the paper", "settings": "20 µM;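 active = growth AUC significantly below the DMSO wells by Dunnett test; inactive = the rest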", "procedure": "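Environmental bacterial isolates (Iceland stream sediment and Silwood Park soil) and whole stream-sediment communities were grown in LB from a 1:100 dilution with each pesticide at 20 µM (1% DMSO). A600 was read hourly for 72 h and the area under a spline-fitted growth curve (AUC) was computed. dAUC is the mean AUC of 3 biological replicates divided by the mean AUC of the DMSO controls. Significance was tested by Dunnett's test against the DMSO control.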", "values": [
      {"smiles": "C[N+](C)(C)CCCl", "relative growth": "1.05 (inactive)"},
      {"smiles": "N#Cc1nn(-c2c(Cl)cc(C(F)(F)F)cc2Cl)c(N)c1[S+]([O-])C(F)(F)F", "note": "(stereo not given)", "relative growth": "0.821 (inactive)"},
      {"smiles": "CC(C)CC(C)c1sccc1NC(=O)c1cn(C)nc1C(F)(F)F", "note": "(stereo not given)", "relative growth": "0.721 (inactive)"},
      {"smiles": "CCc1cccc(C)c1N(C(=O)CCl)[C@@H](C)COC", "relative growth": "1.04 (inactive)"},
      {"smiles": "Cc1c(COC(=O)[C@@H]2[C@H](/C=C(\\Cl)C(F)(F)F)C2(C)C)cccc1-c1ccccc1", "note": "(racemic)", "relative growth": "1.17 (inactive)"},
      {"smiles": "Oc1ccc(Cl)cc1Cc1cc(Cl)ccc1O", "relative growth": "0.00911 (active)"},
      {"smiles": "N#CCNC(=O)c1cnccc1C(F)(F)F", "relative growth": "1.06 (inactive)"},
      {"smiles": "CCC(=O)Nc1ccc(Cl)c(Cl)c1", "relative growth": "0.897 (inactive)"},
      {"smiles": "CCOC(=O)CC(SP(=S)(OC)OC)C(=O)OCC", "note": "(stereo not given)", "relative growth": "1.09 (inactive)"},
      {"smiles": "O=C1c2ccccc2C(=O)N1SC(Cl)(Cl)Cl", "relative growth": "1.03 (inactive)"},
      {"smiles": "CC(C)(C)C(O)(CCc1ccc(Cl)cc1)Cn1cncn1", "note": "(stereo not given)", "relative growth": "0.864 (inactive)"},
      {"smiles": "CC(C)(C)c1ccc(CSc2cnn(C(C)(C)C)c(=O)c2Cl)cc1", "relative growth": "1.3 (inactive)"},
      {"smiles": "CC1(C)CON(Cc2ccccc2Cl)C1=O", "relative growth": "0.914 (inactive)"},
      {"smiles": "CCCSP(=O)(OCC)Oc1ccc(Br)cc1Cl", "note": "(stereo not given)", "relative growth": "0.842 (inactive)"},
      {"smiles": "O=C(NC(=O)c1c(F)cccc1F)Nc1ccc(Cl)cc1", "relative growth": "0.911 (inactive)"},
      {"smiles": "CC1(C)[C@H](C(=O)O[C@H](C#N)c2cccc(Oc3ccccc3)c2)[C@@H]1C=C(Br)Br", "relative growth": "1.47 (inactive)"},
      {"smiles": "N#Cc1sc2c(=O)c3ccccc3c(=O)c=2sc1C#N", "relative growth": "0.62 (inactive)"},
      {"smiles": "CCC(C)c1ccccc1OC(=O)NC", "note": "(stereo not given)", "relative growth": "1.11 (inactive)"},
      {"smiles": "COC(=O)N(C(=O)N1CO[C@@]2(C(=O)OC)Cc3cc(Cl)ccc3C2=N1)c1ccc(OC(F)(F)F)cc1", "relative growth": "1.15 (inactive)"},
      {"smiles": "CCOP(=S)(OCC)Oc1cc(C)nc(C(C)C)n1", "relative growth": "0.908 (inactive)"},
      {"smiles": "COc1ncc(F)c2nc(S(=O)(=O)Nc3c(F)cccc3F)nn12", "relative growth": "1.1 (inactive)"},
      {"smiles": "CNC(=O)ON=C(C)SC", "relative growth": "1.18 (inactive)"},
      {"smiles": "CCOc1cc(Oc2ccc(C(F)(F)F)cc2Cl)ccc1[N+](=O)[O-]", "relative growth": "0.874 (inactive)"},
      {"smiles": "CC(C1CC1)C(O)(Cn1cncn1)c1ccc(Cl)cc1", "note": "(stereo not given)", "relative growth": "1.34 (inactive)"},
      {"smiles": "CO/N=C(/C(=O)OC)c1ccccc1CO/N=C(\\C)c1cccc(C(F)(F)F)c1", "relative growth": "0.975 (inactive)"},
      {"smiles": "OC(Cn1cncn1)(c1ccc(F)cc1)c1ccccc1F", "note": "(stereo not given)", "relative growth": "1.15 (inactive)"},
      {"smiles": "CN1COCN(Cc2cnc(Cl)s2)/C1=N\\[N+](=O)[O-]", "relative growth": "1.12 (inactive)"},
      {"smiles": "CCC(C)(C)C(=O)OC1=C(c2ccc(Cl)cc2Cl)C(=O)OC12CCCCC2", "relative growth": "1.13 (inactive)"},
      {"smiles": "CC[C@H](C)[C@H]1O[C@]2(C=C[C@@H]1C)C[C@@H]1C[C@@H](C/C=C(\\C)[C@@H](O[C@H]3C[C@H](OC)[C@@H](O[C@H]4C[C@H](OC)[C@@H](O)[C@H](C)O4)[C@H](C)O3)[C@@H](C)/C=C/C=C3\\CO[C@@H]4[C@H](O)C(C)=C[C@@H](C(=O)O1)[C@]34O)O2.CO[C@H]1C[C@H](O[C@H]2[C@H](C)O[C@@H](O[C@@H]3/C(C)=C/C[C@@H]4C[C@@H](C[C@]5(C=C[C@H](C)[C@@H](C(C)C)O5)O4)OC(=O)[C@@H]4C=C(C)[C@@H](O)[C@H]5OC/C(=C\\C=C\\[C@@H]3C)[C@]54O)C[C@@H]2OC)O[C@@H](C)[C@@H]1O", "relative growth": "0.726 (inactive)"},
      {"smiles": "CSc1nnc(C(C)(C)C)c(=O)n1N", "relative growth": "1.38 (inactive)"},
      {"smiles": "COC(=O)c1ccccc1S(=O)(=O)NC(=O)Nc1nc(C)nc(OC)n1", "relative growth": "1.2 (inactive)"},
      {"smiles": "Cc1nc(N(C)C)nc(OC(=O)N(C)C)c1C", "relative growth": "0.883 (inactive)"},
      {"smiles": "CCNc1nc(Cl)nc(NC(C)C)n1", "relative growth": "1.18 (inactive)"},
      {"smiles": "CC(C)N1C(=O)N(c2ccccc2)CS/C1=N\\C(C)(C)C", "relative growth": "0.913 (inactive)"},
      {"smiles": "OC(Cc1ccccc1Cl)(Cn1nc[nH]c1=S)C1(Cl)CC1", "note": "(stereo not given)", "relative growth": "0.829 (inactive)"},
      {"smiles": "CCN(CC)c1nc(C)cc(OP(=S)(OC)OC)n1", "relative growth": "1.07 (inactive)"},
      {"smiles": "CNC(=O)CSP(=S)(OC)OC", "relative growth": "0.894 (inactive)"},
      {"smiles": "COP(=O)(OC)OC=C(Cl)Cl", "relative growth": "0.961 (inactive)"},
      {"smiles": "CC(C)(C)[C@@H](O)[C@H](Oc1ccc(Cl)cc1)n1cncn1", "relative growth": "1.06 (inactive)"},
      {"smiles": "CC[C@H](C)C1O[C@]2(C=C[C@@H]1C)C[C@@H]1C[C@@H](C/C=C(\\C)[C@@H](O[C@H]3C[C@H](OC)[C@@H](O[C@H]4C[C@H](OC)[C@H](NC)[C@H](C)O4)[C@H](C)O3)[C@@H](C)/C=C/C=C3\\CO[C@@H]4[C@H](O)C(C)=C[C@@H](C(=O)O1)[C@]34O)O2", "note": "(stereo not given in full)", "relative growth": "0.609 (inactive)"}
    ]}
  ]
}
